Potency and max response data for eleven compounds are collected here from PubChem BioAssay (Tox21).

Experiment [1] in a line: A CellTox Green Cytotoxicity Assay to monitor cytotoxicity in HEK293 cells - 40 hour (AID 1224871). Note: nearly all actives have a fitted effect of over 45% in size. Note: potency is the fitted concentration of half-maximal effect. Put shortly:
(§1)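 HEK293 cells premixed with CellTox Green dye were seeded at 600 cells/well and left 5 h at 37 C/5% CO2 before pin transfer of 23 nL compound in DMSO. Fluorescence from dye bound to dead-cell DNA was read during 40 h treatment.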

The nature of experiment [2]: qHTS RealTime-Glo MT Cell Viability Assay in HepG2 cells - 8 hour (AID 1224873). Note: nearly all actives have a fitted effect of over 55% in size. Put shortly:
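HepG2 cells (600/well) mixed with RealTime-Glo MT reagent, settled 5 h at 37 C/5% CO2 before compound addition. Nonlytic NanoLuc luminescence from viable-cell prosubstrate reduction read repeatedly during 40 h treatment at 37 C.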

The nature of experiment [3]: qHTS RealTime-Glo MT Cell Viability Assay in HEK293 cells - 40 hour (AID 1224874). Note: nearly all actives have a fitted effect of over 50% in size. Note: potency is the fitted concentration of half-maximal effect. The following applies: RealTime-Glo luminescence; max response: stronger effect = lower value. Put shortly: (§2)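 HEK293 cells mixed with RealTime-Glo reagents (NanoLuc plus cell-permeant prosubstrate) at 600 cells/well, preincubated 5 h at 37 C/5% CO2, then given 23 nL compound in DMSO. Nonlytic luminescence from viable cells was read at 0, 8, 16, 24, 32 and 40 h.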
(Quantitative high-throughput screening tests each substance at several concentrations.)

Experiment [4] can be described thus: A CellTox Green Cytotoxicity Assay to monitor cytotoxicity in HEK293 cells - 24 hour (AID 1224875). Note: series mostly up to about 77 µM; nearly all actives have a fitted effect of over 45% in size. Put shortly: as §1
Experiment [5] in a line: A CellTox Green Cytotoxicity Assay to monitor cytotoxicity in HepG2 cells - 16 hour (AID 1224876). Note: nearly all actives have a fitted effect of over 45% in size. Put shortly:
(§3)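 HepG2 cells were seeded together with the CellTox Green dye at 600 cells/well, left 5 h at 37 C/5% CO2, then given compounds in DMSO. Fluorescence from dye bound to dead-cell DNA was read repeatedly over 40 h of treatment at 37 C.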

A short description of experiment [6]: qHTS RealTime-Glo MT Cell Viability Assay in HepG2 cells - 32 hour (AID 1224877). Note: nearly all actives have a fitted effect of over 55% in size. Put shortly: (§4)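 Cell number in HepG2 cultures estimated from NanoLuc luminescence generated by metabolic reduction of a prosubstrate by living cells. The homogeneous, nonlytic format allowed repeated reads at 0, 8, 16, 24, 32 and 40 h of compound exposure.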
Experiment [7] in a line: A CellTox Green Cytotoxicity Assay to monitor cytotoxicity in HepG2 cells - 24 hour (AID 1224878). Note: nearly all actives have a fitted effect of over 45% in size. Put shortly:
as §3

Experiment [8] in a line: A CellTox Green Cytotoxicity Assay to monitor cytotoxicity in HepG2 cells - 40 hour (AID 1224879). Note: nearly all actives have a fitted effect of over 40% in size. Note: potency is the fitted concentration of half-maximal effect. Put shortly: as §3
Experiment [9] in a line: qHTS RealTime-Glo MT Cell Viability Assay in HEK293 cells - 0 hour (AID 1224880). Put shortly:
as §2

Experiment [10] in a line: A CellTox Green Cytotoxicity Assay to monitor cytotoxicity in HEK293 cells - 32 hour (AID 1224881). Note: nearly all actives have a fitted effect of over 40% in size. Note: potency is the fitted concentration of half-maximal effect. Put shortly:
as §1

Experiment [11] is described as follows: A CellTox Green Cytotoxicity Assay to monitor cytotoxicity in HepG2 cells - 0 hour (AID 1224882). Note: nearly all actives have a fitted effect of over 35% in size. Put shortly: as §3
The nature of experiment [12]: A CellTox Green Cytotoxicity Assay to monitor cytotoxicity in HepG2 cells - 32 hour (AID 1224883). Note: nearly all actives have a fitted effect of over 50% in size. Put shortly: as §3
Experiment [13] in a line: A CellTox Green Cytotoxicity Assay to monitor cytotoxicity in HEK293 cells - 8 hour (AID 1224884). Note: nearly all actives have a fitted effect of over 35% in size. Put shortly:
as §1

A short description of experiment [14]: qHTS RealTime-Glo MT Cell Viability Assay in HepG2 cells - 16 hour (AID 1224885). Note: nearly all actives have a fitted effect of over 50% in size. Put shortly: as §4
Experiment [15] can be described thus: qHTS RealTime-Glo MT Cell Viability Assay in HEK293 cells - 24 hour (AID 1224886). Note: top concentration of the series differs between compounds; nearly all actives have a fitted effect of over 50% in size. Put shortly:
(§5)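 Homogeneous bioluminescent viability format in HEK293 cells (600 cells/well). Following 5 h at 37 C/5% CO2, 23 nL compound was pintooled; the signal was measured repeatedly during 40 h incubation.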

Experiment [16] is described as follows: qHTS RealTime-Glo MT Cell Viability Assay in HEK293 cells - 8 hour (AID 1224887). Note: nearly all actives have a fitted effect of over 50% in size. Note: potency is the fitted concentration of half-maximal effect. Put shortly: as §2
Experiment [17] in a line: A CellTox Green Cytotoxicity Assay to monitor cytotoxicity in HEK293 cells - 16 hour (AID 1224888). Note: nearly all actives have a fitted effect of over 35% in size. Put shortly:
as §1

Experiment [18] can be described thus: qHTS RealTime-Glo MT Cell Viability Assay in HepG2 cells - 0 hour (AID 1224889). Note: nearly all actives have a fitted effect of over 50% in size. Put shortly: as §4
Experiment [19] is described as follows: A CellTox Green Cytotoxicity Assay to monitor cytotoxicity in HepG2 cells - 8 hour (AID 1224890). Note: nearly all actives have a fitted effect of over 45% in size. Put shortly: as §3
Experiment [20] in a line: qHTS RealTime-Glo MT Cell Viability Assay in HEK293 cells - 16 hour (AID 1224872). Put shortly: as §5

“And” between values parts separate entries of the source, which are not always exact repeats. Equal values may be shown once. Records with an inconclusive call do not appear. Where a structure was tested more than once in an assay, its records may differ in their call. The source made the active and inactive calls. Calls come from the whole dose curve; as a rule, active = well fitted curve in the direction sought with a large enough effect in the repeat runs; inconclusive = weak or mixed curves; inactive = no such curve, though single readings can be large; an effect the other way counts as inactive or inconclusive.
% is set by controls: 0 for no effect and ±100 for the full control effect.

On to `O=C(O)CCCCCCCCCCCC(=O)O`, for which the Potency in experiment [1] is 27.1 µM (active) and inactive; in experiment [8], 48.2 µM (active) and inactive. In addition, the Potency entry in experiment [2], in experiment [4], in experiment [5], in experiment [6], in experiment [7] and in [9] was “inactive” throughout. Further, the Potency result in experiment [10], in [11], in experiment [12], in experiment [13], in [14] and in [15] was “inactive” each time. Besides, the Potency result in experiment [16], in experiment [17], in experiment [18] and in experiment [19] was “inactive” in each case. The max response in [3] was 7.31% (inactive).

Regarding `CC(=O)OC(C)C`, the Potency result in experiment [1], in experiment [20], in [2], in experiment [4], in experiment [5] and in [7] was “inactive” in each case. In addition, the Potency entry in experiment [8], in [9], in [10], in experiment [11], in experiment [12] and in experiment [14] was “inactive” in each case. In addition, the Potency entry in [16], in experiment [17], in [18] and in [19] was “inactive” throughout. Besides, the max response in experiment [3] is -9.76% (inactive) and -7.44% (inactive).

As to `C=C[C@@]1(C)CC(=O)[C@]2(O)[C@@]3(C)[C@@H](O)CCC(C)(C)[C@@H]3[C@H](O)[C@H](OC(C)=O)[C@@]2(C)O1`, the Potency result in [1], in [2], in experiment [4], in experiment [5], in experiment [6] and in [7] was “inactive” each time. For the same compound, the Potency result in experiment [8], in [9], in experiment [10], in [11], in [12] and in experiment [13] was “inactive” throughout. The Potency entry in experiment [14], in experiment [15], in experiment [16], in [17], in [18] and in experiment [19] was “inactive” in each case. Further, the max response in experiment [3] was -11.8% (inactive).

For the compound `CC(C)[N+](C)(CCOC(=O)C1c2ccccc2Oc2ccccc21)C(C)C`, the Potency entry in [1], in experiment [20], in experiment [2], in [4], in experiment [5] and in experiment [7] was “inactive” throughout. In addition, the Potency result in [8], in experiment [9], in experiment [10], in [11], in [12] and in [13] was “inactive” each time. Moreover, the Potency result in experiment [14], in [15], in [16], in [17], in [18] and in experiment [19] was “inactive” in each case. In addition, in experiment [3], the max response was -23.6% (inactive) and -15.1% (inactive).

For the compound `CC(C)(C)c1cccc(C(C)(C)C)c1O`, the Potency was 47.9 µM (active) and inactive in experiment [1]; 21.4 µM (active) in [3]; 53.7 µM (active) and inactive in experiment [10]; 47.9 µM (active) and inactive in [16]. The Potency result in experiment [2], in experiment [5], in experiment [7], in experiment [8], in [9] and in [11] was “inactive” each time. Also, the Potency result in experiment [12], in experiment [13], in experiment [14], in [17], in experiment [18] and in experiment [19] was “inactive” in each case. Moreover, in experiment [3], the max response was 1.57% (inactive).

With `CCO[Si](CCCNC(N)=O)(OCC)OCC`, the Potency entry in experiment [1], in experiment [2], in [4], in experiment [5], in [6] and in [7] was “inactive” each time. The Potency result in [8], in [9], in experiment [10], in experiment [11], in experiment [12] and in experiment [14] was “inactive” in each case. Besides, the Potency entry in experiment [15], in [16], in experiment [17], in [18] and in experiment [19] was “inactive” in each case. Further, the max response in [3] was -7.6% (inactive) and 2.5% (inactive).

Consider `CCCCCCCCCCC(CO)CCCCCCCC` (stereo unspecified), for which the Potency result in experiment [1], in experiment [2], in experiment [4], in experiment [5], in [6] and in experiment [7] was “inactive” throughout. The Potency result in experiment [8], in [9], in [10], in experiment [11], in experiment [12] and in experiment [13] was “inactive” throughout. For the same compound, the Potency entry in experiment [14], in experiment [16], in [17], in experiment [18] and in experiment [19] was “inactive” in each case. The max response in [3] is 5.36% (inactive) and 2.58% (inactive).

Regarding `C=CC(=O)OCCCC`, the Potency entry in experiment [1], in [20], in experiment [2], in experiment [4], in [5] and in experiment [7] was “inactive” throughout. Besides, the Potency entry in [8], in [10], in experiment [11], in [12], in [13] and in [14] was “inactive” throughout. Also, the Potency entry in experiment [15], in experiment [16], in experiment [17], in experiment [18] and in [19] was “inactive” each time. For the same compound, in [3], the max response was 6.68% (inactive) and 3.94% (inactive).

`Clc1ccc(Sc2cc(Cl)c(Cl)cc2Cl)cc1`: the Potency entry in [1], in experiment [20], in [2], in experiment [4], in [5] and in experiment [7] was “inactive” in each case. For the same compound, the Potency entry in experiment [8], in experiment [9], in [10], in experiment [11], in experiment [12] and in experiment [13] was “inactive” each time. Also, the Potency result in experiment [14], in experiment [15], in experiment [16], in experiment [17], in [18] and in experiment [19] was “inactive” each time. The max response in experiment [3] was -26.8% (inactive) and 1% (inactive).

On to `C=CN1CCCC1=O`, for which the Potency result in experiment [1], in [20], in experiment [2], in experiment [4], in [5] and in experiment [7] was “inactive” each time. Also, the Potency entry in experiment [8], in experiment [9], in experiment [10], in experiment [11], in experiment [12] and in experiment [13] was “inactive” each time. Moreover, the Potency entry in experiment [14], in [15], in experiment [16], in [17], in experiment [18] and in experiment [19] was “inactive” each time. For the same compound, the max response in experiment [3] is 0.332% (inactive) and -7.88% (inactive).

In the case of `C/C=C/C(=O)N(CC)c1ccccc1C`, the Potency result in experiment [1], in experiment [20], in [2], in experiment [4], in experiment [5] and in [6] was “inactive” throughout. The Potency entry in experiment [7], in [10], in experiment [11], in experiment [12], in [13] and in [14] was “inactive” each time. Besides, the Potency result in experiment [15], in [16], in [17], in [18] and in [19] was “inactive” each time. Moreover, the max response in [3] is 1.07% (inactive) and 4.13% (inactive).
